Rows were chosen to be rich in hits. Some 6.2% of all compounds tested hit in one or more screens of this group.
HCMV antiviral: qHTS Assay for inhibitors of the human cytomegalovirus (HCMV) | HFF cells, HCMV-luciferase reporter, 72 h; active compounds read low | activity change, negative = inhibition, % at 57.5 µM | hit rate 4.5% among 410,000 | AID 1259415, 2018; in the data active = activity change below about -60%; inconclusive = no clear call, values can overlap the other calls; inactive = above about -39%
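Steps: HFFs plated, 16 h 37C; compounds added; HCMV-luciferase added to MOI 1 PFU/cell; 72 h 37C; OneGlo reagent, 5 min room temperature; luminescence read, normalized to controls.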
FMDV inh: High Throughput Screening for Foot and Mouth Disease Virus Antivirals | FMDV antiviral cell-based qHTS | Potency, µM (doses to about 57.9 µM), without a hit: top-dose activity change, negative = inhibition, usual class: inhibitors | hit rate 1.2% among 410,000 | AID 1159524, 2015; calls by dose curve; tested in HEK293T cells; note: read-out not given here; potency is the fitted concentration of half-maximal effect; nearly all actives have a fitted effect of over 45% in size
MARV entry inh: qHTS for inhibitors of binding or entry into cells for Marburg Virus; Marburg virus pseudotyped entry inhibition, cell reporter; Potency, µM (top dose mostly 37.8 µM), for the others: top-dose activity change, negative = inhibition, usual class: inhibitors; hit rate 1.8% among 300,000; AID 540276, 2011; calls by dose curve; tested in HEK293 cells; note: potency is the fitted concentration of half-maximal effect
Lassa entry inh: qHTS for Inhibitors of binding or entry into cells for Lassa Virus. AID 540256, 2011. hit rate 1.2% among 300,000. Lassa virus pseudotype entry inhibition, cell reporter. Potency, µM (series often up to 37.9 µM), for the others: top-dose activity change, negative = inhibition, hits mostly inhibitors; calls by dose curve; tested in HEK293 cells; note: potency is the fitted concentration of half-maximal effect; nearly all actives have a fitted effect of over 50% in size
An asterisk follows results filed as active; ? = inconclusive; . = no result given; [ ] = another dose, or the depositor's remark. % is set by controls: 0 for no effect and ±100 for the full control effect.

SMILES	HCMV antiviral	FMDV inh	MARV entry inh	Lassa entry inh
O=C(N/N=C/c1cc(Cl)cc([N+](=O)[O-])c1O)c1ccc2c(c1)OCO2	-23	18%	.	.
COCCNC(=O)/C(=C/c1ccccc1Cl)c1ccccc1	-77*	0%	3%	?
CCN1/C(=C\C=C(C(C)=O)C(C)=O)Sc2ccccc21	23	-5%	-2%[46.1 µM]	-20%[46.1 µM]
Cn1c(=O)c2c(nc(Cl)n2CC(=O)NC2(C#N)CCCCC2)n(C)c1=O	-101*	-15%	20%	25%
COc1ccccc1-c1c(C)nn2c(-c3ccccc3)cc(C)nc12	-68*	?	?	?
CCNC(=S)N=Nc1c(O)n(Cc2ccc(Cl)cc2)c2ccccc12	17	-6%	?	?
O=C(COc1ccc(S(=O)(=O)N2CCCCC2)cc1)N1CCOCC1	-9	-22%	0%	23%
Cc1ccc(S(=O)(=O)N/N=C/c2cccn2-c2ccc(Cl)cc2)cc1	-22	65%	3%	?
COc1cc(OC)c2c(-c3ccccc3)cc(=O)oc2c1C(CC(=O)N1CCOCC1)c1ccc(N(C)C)cc1 (stereo not given)	7	35%	.	.
CCN(CC)CCCNC(=O)Cn1cnc2sc(C)c(S(=O)(=O)N3CCC(C)CC3)c2c1=O	-33	-8%	?	18%[46.1 µM]
Cc1sc2ncnc(N3CCC(C(=O)N(C)CC(=O)Nc4ccccc4Cl)CC3)c2c1C	-79*	22µM*	?	10µM*
Brc1ccc(-c2csc(Nc3nc(-c4ccc(Br)cc4)cs3)n2)cc1	-87*	-1%	-18%[46.1 µM]	-12%[46.1 µM]
COc1ccc(NC(=O)CSc2ccc(-c3ccco3)nn2)cc1OC	-4	?	-15%	-5%
CCOc1ccc(C(C)=O)cc1CSc1nnnn1-c1ccc(O)cc1	-1	?	-2%	?
COC(=O)C1=C(C)N(Cc2ccccc2)C(=O)NC1c1cccc(C(F)(F)F)c1 (stereo not given)	.	.	17%[14.2 µM]	.
Cc1sc2ncnc(N3CCC(C(=O)N(C)CC(=O)Nc4ccccc4Br)CC3)c2c1C	-63*	?	?	-27%
COc1ccc(/C=N/NC(=S)NCc2ccccc2)cc1OC	25	-13%	23%	?
CCOc1cc(/C=N/NC(N)=O)cc(Br)c1OCC(=O)Nc1ccccc1C	-21	-18%	11µM*	-4%
O=C(Nc1cc(C(F)(F)F)ccc1Cl)c1cnn(-c2ccccc2)c1-n1cccc1	-37	32µM*	.	-2%[46.1 µM]
Cn1c(=O)c2c(nc(SCc3nc(N)nc(N4CCCCC4)n3)n2C)n(C)c1=O	-69*	-14%	2%	?
O=C(O)CCC(=O)Nc1cccc(C(=O)c2ccccc2)c1	-27	-20%	.	.
NC(=O)C1=C(c2ccccc2)c2ccccc2C1=O	-8	32µM*	?	?
COc1ccc(CNCC(O)COc2cccc3c2OC(C)(C)C3)cc1 (stereo not given)	-64*	-30%	?	?
Cc1ccc(Sc2c(CO)c(-c3ccccc3)nn2C)cc1	-83*	?	?	?
CSc1ccc(CCNC(=O)CCCn2nc(C)c3sc4ccccc4c3c2=O)cc1	-4	-18%	-18%[46.1 µM]	-14%[46.1 µM]
SMILES	HCMV antiviral	FMDV inh	MARV entry inh	Lassa entry inh
CCN(CC)C(=O)CSc1n[nH]c(=S)n1N	-14	-16%	.	.
CCOc1ccc(NC(=O)N(Cc2c[nH]c3ccccc23)C2CCCCC2)cc1	62	30%	18%[46.1 µM]	-1%[46.1 µM]
CCc1ccc(NC(=O)c2sc(-n3nc(C)c(Cc4ccc5c(c4)OCO5)c3C)nc2C)cc1	6	-26%	1%[46.1 µM]	11%[46.1 µM]
COc1cccc(CNCCSc2nnnn2C)c1OCc1ccc(Cl)cc1Cl	-61*	-28%	?	?
COC(=O)CNC(=O)C1CCN(S(=O)(=O)c2cccc3nsnc23)CC1	-34	-14%	-1%[46.1 µM]	0%[46.1 µM]
CC(C(=O)N/N=C/c1ccc(N(C)C)c(Br)c1)N(c1ccccc1)S(C)(=O)=O (stereo not given)	63	-19%	-27%	-19%
Cc1ccc2c(CSc3nnc(N)s3)cc(=O)oc2c1	-15	58%	15%	-2%
Cc1ccccc1-n1c(O)c(/C=C2/C(c3ccccc3)=Nc3ccccc32)c(=O)[nH]c1=O	-22	22µM*	?	?
Cc1c(Br)cccc1NC(=O)C1(C)CCN1C(C)C (stereo not given)	-80*	-9%	.	.

Screens from PubChem.
